Bioassay records as filed in PubChem BioAssay.
This is a sample that favours compounds with a hit; in the whole collection about 3.2% have one here.
TMEM16A inh = inhibitors of mouse TMEM16A calcium-activated chloride channel; Q8BHY3; normalized B-score (activity score, 25-100; higher = stronger inhibition) at 10 µM; 1.2% of 310,000 active; HEK293 TMEM16A/YFP iodide influx fluorescence, ionomycin; AID 588511;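 active = ratio plate-corrected score three or more library SD toward inhibition, starting fluorescence score within five deviations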;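 note: score derived from kinetic fluorescence span divided by baseline fluorescence per well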
CHT allo act = allosteric activators of human choline transporter CHT | Q9GZV3 | CHT-expressing cells, membrane potential dye, choline EC20; active compounds read high; LV-AA mutant CHT in HEK293 cells | B-score at 10 µM | 0.49% of 310,000 active | AID 488977;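 active = initial fluorescence not abnormally high and integrated response B-score, plate-corrected, over 3 SD above library mean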
Kir21 block = inhibitors of mouse Kir2.1 inward-rectifier potassium channel; AID 1672; 0.85% of 310,000 active; HEK293-Kir2.1, FluxOR thallium flux fluorescence; active compounds read low; B-score at 10 µM;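 active = fluorescence ratio B-score at or below minus 3 SD of library scores, with starting-brightness B-score within 2 SD, cut at about -4.2 in these data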;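 note: channel flux triggered by added potassium and thallium sulfate stimulus; B-score of peak minus minimum fluorescence over baseline after thallium stimulus; more negative B-score means stronger Kir2.1 block with less thallium influx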
Target sequence (P35561 whole entry, looked up): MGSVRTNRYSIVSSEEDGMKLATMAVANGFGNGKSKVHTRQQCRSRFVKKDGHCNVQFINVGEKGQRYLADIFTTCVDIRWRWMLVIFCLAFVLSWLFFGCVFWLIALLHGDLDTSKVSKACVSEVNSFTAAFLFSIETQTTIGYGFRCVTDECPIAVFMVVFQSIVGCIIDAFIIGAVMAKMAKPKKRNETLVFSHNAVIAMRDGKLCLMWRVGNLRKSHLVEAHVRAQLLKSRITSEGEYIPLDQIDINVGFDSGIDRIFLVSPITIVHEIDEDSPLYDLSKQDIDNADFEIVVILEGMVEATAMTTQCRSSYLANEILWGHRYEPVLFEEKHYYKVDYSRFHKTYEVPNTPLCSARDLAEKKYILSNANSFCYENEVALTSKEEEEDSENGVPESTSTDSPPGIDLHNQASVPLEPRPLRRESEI
CHT inh = inhibitors of human choline transporter CHT. CHT-expressing cells, membrane potential dye, choline response; active compounds read low. B-score at 10 µM. 0.86% of 310,000 active. AID 488975;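 active = B-score over 3 SD under the library average, and starting fluorescence ratio not unusually high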;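 note: choline stimulus applied at its EC90 after an EC20 pre-addition; B-score computed on integrated fluorescence ratio after choline addition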
TMEM16A act = activators or potentiators of mouse TMEM16A chloride channel | Q8BHY3 | HEK293 TMEM16A/YFP-H148Q/I152L, iodide quench fluorescence; active compounds read low | B-score at 10 µM | 0.3% of 340,000 active | AID 623877;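 active = fluorescence-ratio B-score plate-corrected deviation score at least 3 library SD below zero, with starting fluorescence score within 5 deviations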;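 note: channel opened by trigger with iodide after compound preincubation; score built on the fluorescence ratio of max minus min over baseline; more negative score means more quench and so TMEM16A activation or potentiation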
Rce1 inhib = blocks yeast Ras-converting enzyme; yeast membranes, quenched prenylated peptide cleavage fluorescence; calls only; 0.27% of 290,000 active; AID 2563;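 active = fall in fluorescence gain of 50% or more versus controls, with final raw signal at or below 3038400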;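 note: plate controls were neutral control wells for no effect and wells lacking membranes for full effect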
TMEM16A reconf = re-confirmation of mouse TMEM16A chloride channel inhibitors | shares compounds with TMEM16A inh | HEK293 TMEM16A/YFP-H148Q, iodide quench fluorescence; ionomycin added to raise cell calcium | inhibition, % at 10 µM | 39% of 2,300 active | AID 652189;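 active = mean duplicate percent inhibition, scaled so buffer wells are 0 and the reference blocker 100, over three buffer SD above buffer mean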
TMEM16A Ca cntr = counter-screen for TMEM16A inhibitors: effect on calcium mobilization. 2% of 2,300 active. shares compounds with TMEM16A inh. calcium response (% of ionomycin), % at 10 µM. TMEM16A/YFP HEK293, Fluo4 calcium mobilization. AID 652231;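 active = duplicate-averaged calcium signal over 20% of the ionomycin maximum, relative to buffer baseline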;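 note: each well's signal is peak minus trough fluorescence divided by its pre-addition baseline; 0% = buffer wells and 100% = ionomycin wells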
YFP-HEK293 quench = parental YFP-HEK293 iodide quench counter-screen activity | shares compounds with TMEM16A inh | AID 652233 | ionomycin | 2,300 tested, under 10 active | YFP ratio F(max-min)/F0 at 10 µM;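 active = yellow fluorescent protein signal ratio exceeding the buffer control mean by over 5 SD of those controls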;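 note: ratio is mean of duplicate wells from kinetic YFP trace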
ClC-1 rat inh = blocks the rat ClC-1 voltage-dependent chloride channel | CHO ClC-1-YFP, iodide influx fluorescence quench; iodide control reads 0, buffer control 100 | 2,300 tested, under 10 active | AID 652236 | ratio percent, % at 10 µM | shares compounds with TMEM16A inh;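 active = duplicate-mean ratio percent above the mean of iodide-only control wells, which defines zero, plus 5 of their SD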;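 note: higher percent means stronger block of ClC-1 iodide influx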
* = called active by the depositor; i = inactive; . = not tested or not shown.

SMILES | TMEM16A inh | CHT allo act | Kir21 block | CHT inh | TMEM16A act | Rce1 inhib | TMEM16A reconf | TMEM16A Ca cntr | YFP-HEK293 quench | ClC-1 rat inh
COC(=O)C1CCN(S(=O)(=O)c2ccc(OC)cc2)CC1 | 100* | i | -0.72 | i | i | i | i | i | -1.2 | -10
Cc1ccc(-c2c[n+](Cc3ccc(Cl)cc3)c3n2CCC3)cc1 | i | i | 0.93 | i | i | i | . | . | . | .
Fc1ccc(CCNC(=S)Nc2ccc(F)c(Cl)c2)cc1 | 100* | i | -3.7 | i | -4.7* | i | 37%* | i | -1.1 | -14
O=C(NCCOc1ccc(Cl)cc1)C1CC(=O)N(c2ccc3c(c2)OCCO3)C1 (configuration not stated) | . | . | . | . | i | . | . | . | . | .
CCc1nc2sc3ccccc3c(=O)c2c(=O)n1CCOC | 25* | i | -0.11 | i | i | i | i | i | -1.1 | -12
CCC(=O)Nc1ccccc1C(=O)C(=O)Nc1ccccc1 | i | i | 0.16 | i | i | i | . | . | . | .
CN(Cc1ccco1)C(=O)CSc1nc(C2CC2)n(-c2ccccc2)n1 | . | . | . | . | i | . | . | . | . | .
O=C(CNC(=O)COc1ccccc1)NCCN1CCOCC1 | . | . | . | . | i | . | . | . | . | .
Fc1ccc(CN2CCN(c3ncnc4scc(-c5ccc(F)cc5)c34)CC2)cc1 | i | i | 0.03 | i | i | i | . | . | . | .
O=C(Nc1cccnc1)c1ccc(CN2CCc3ccccc3C2)cc1 | 25* | i | -0.26 | i | i | i | 22%* | i | -0.94 | -4
Cc1nc(-c2c(-c3ccc(O)cc3O)noc2C(F)(F)F)cs1 | 100* | i | -1.5 | i | i | i | i | i | -0.98 | 2
O=C(O)CCC(=O)Nc1nnc(C(F)(F)F)s1 | i | i | . | i | i | . | . | . | . | .
COc1cccc(C2=NN(C(=O)c3ccco3)C(O)(C(F)(F)F)C2)c1 (configuration not stated) | i | i | 0.61 | i | i | i | . | . | . | .
COc1ccc(-c2csc(NC(=O)C3CCN(C(=O)c4ccc(F)cc4)CC3)n2)cc1OC | 100* | i | 0.39 | i | i | i | 20%* | i | -0.75 | -16
COc1ccccc1N1CCN(C(=O)CSc2nnc3n2C(C)(C)Cc2ccccc2-3)CC1 | 25* | i | -1.6 | i | i | i | i | i | -1.1 | -4
c1ccc(-c2ccc(-c3nc(-c4ccccn4)no3)cc2)cc1 | 25* | i | 0.06 | i | i | i | i | i | -1.1 | 0
COc1ccc(N(C(=O)CNC(=O)c2cccs2)C(C(=O)NCC2CCCO2)c2ccccc2)cc1 (configuration not stated) | i | i | 0.94 | i | i | i | . | . | . | .
Cc1ccc(Cl)cc1NC(=O)C1CCCN(S(C)(=O)=O)C1 (configuration not stated) | i | i | -1.2 | i | i | i | . | . | . | .
O=C(NCCc1ccc(Cl)cc1)Nc1ccc(F)cc1 | i | i | -0.22 | i | i | i | . | . | . | .
CN(C)CC/C=C1\c2ccccc2COc2ccccc21 | i | i | -0.01 | i | i | i | . | . | . | .
COc1ccc(CCCc2nnc(SCC(=O)Nc3cccc(C)c3)o2)cc1 | 25* | i | -0.16 | i | i | i | 18%* | i | -1 | -14
Cc1ccc(Sc2ncccc2COC(=O)Nc2c(C)cccc2C)cc1 | 100* | i | -4.6* | i | i | i | i | i | -0.96 | -14
Cc1c(C(=O)N/N=C/c2cccnc2)sc(N)c1C#N | i | i | -0.18 | i | i | i | . | . | . | .
Cc1cc(C(C)(C)C)oc1C(=O)N(CC(=O)NC1CCCC1)c1c(C)cccc1C | 100* | i | 0.02 | i | i | i | 26%* | i | -1.1 | -20
CC1=NN(C(N)=S)C(=O)C1N=Nc1ccc(C)c(Br)c1 (configuration not stated) | i | i | -0.35 | i | i | i | . | . | . | .
SMILES | TMEM16A inh | CHT allo act | Kir21 block | CHT inh | TMEM16A act | Rce1 inhib | TMEM16A reconf | TMEM16A Ca cntr | YFP-HEK293 quench | ClC-1 rat inh
Cc1ccc(Cl)cc1NC(=O)CC(O)(C(F)(F)F)C(F)(F)F | 100* | i | 1.1 | i | i | i | 42%* | i | -0.95 | -18
C=CCn1c(C)cc(C(=O)CSc2nc3ccccc3[nH]2)c1C | 25* | i | -0.15 | i | i | i | 43%* | i | -0.97 | -20
CCOC(=O)c1c(C)[nH]c(C(=O)OC/C(O)=C(\C#N)c2nc3ccccc3[nH]2)c1C | 100* | i | . | i | -7.5* | . | i | i | -0.93 | 0
Cc1cc(C)nc(/N=C(\N)Nc2ccc(CC(=O)OC(C)C)cc2)n1 | i | i | -2.8 | i | i | i | . | . | . | .
Cc1ccc(Cl)cc1N1CCN(C(=O)c2cc3c(=O)n(C)c4ccccc4c3n2C)CC1 | 100* | i | -0.74 | i | i | i | 29%* | i | -1.1 | -36
Cc1nc2ccc(F)cc2cc1C(=O)NC(C)C | 100* | i | 2.2 | i | i | i | i | i | -1 | -9
Cc1cc(C)c(S(=O)(=O)Nc2ccccc2-c2ccccc2)c(C)c1 | 25* | i | -0.62 | i | i | i | i | i | -1.3 | -4
O=C(NCc1ccc(Cl)cc1Cl)c1ccccn1 | 25* | i | . | i | i | . | i | i | -1.1 | -11
CCc1ccc([C@@H]2CC=C(C(=O)O)[C@H](c3ccc(F)cc3)N2S(=O)(=O)c2ccc(C)cc2)cc1 | 100* | i | . | i | i | . | i | i | -1 | -12
O=C(Nc1nnc(C2CC2)s1)c1ccc(Cl)c(S(=O)(=O)N2CCc3ccccc3C2)c1 | 100* | i | 0.65 | i | i | i | 26%* | i | -1.1 | -3
